This note sets out measurements from PubChem BioAssay AID2101 (National Center for Advancing Translational Sciences (NCATS), 2009).

The campaign covered roughly 330,000 compounds. About 300 (0.091%) were called active. Not shown: some 4% with an inconclusive outcome. The list comes from a sample in which actives are over-represented; it also holds similar structures and randomly drawn compounds. A call without a number means that no potency is given here. A number with no mark means an inactive call. Calls come from the whole dose curve; as a rule, active = well fitted inhibition curve with a large enough effect; inconclusive = small, poorly fitted or top-dose-only effect, or effect the other way, or another doubt; inactive = no such curve, though single readings can be large or run the other way.
Potency is the fitted concentration of half-maximal effect.

This experiment has as its target Lysosomal acid glucosylceramidase (Homo sapiens) (UniProt P04062). Kind of experiment: qHTS Assay for Inhibitors and Activators of N370S glucocerebrosidase as a Potential Chaperone Treatment of Gaucher Disease. To be noted: N370S GC spleen homogenate, 4MU-glucoside fluorescence; series mostly up to 59.4 µM. The text has this:
NIH Chemical Genomics Center [NCGC]
NIH Molecular Libraries Probe Production Centers Network [MLPCN]
Assay Submitter (PI): Wei Zheng
Glucocerebrosidase (GC) catalyzes the hydrolysis of beta-glucocerebroside to glucose and ceramide in lysosomes. Mutations in the glucocerebrosidase gene result in Gaucher disease, an autosomal recessive lysosomal storage disorder. Many of the mutations encountered in patients with Gaucher disease are missense alterations that may cause misfolding, decreased stability and/or mistrafficking of this lysosomal protein. […] These inhibitors include iminosugar analogs and three non-iminosugar inhibitors identified from a previous HTS of 62,000 compounds with the wild type recombinant enzyme. However, the enhancement of enzyme activity by the chaperone action of an enzyme inhibitor must be balanced against the direct inhibition of the enzyme. An enzyme activator could also function as a chaperone by binding to the enzyme and helping to correct its misfolding and mistrafficking. While activators for GC have not yet been identified, they may have better therapeutic potential than inhibitors. Therefore the discovery and development of chemical activators may provide a new strategy for the chaperone therapy.
We have optimized a new assay using N370S mutant GC derived from the spleen of a Gaucher patient. […] In addition, the MLPCN compound library has expanded, which increases the chance of finding new and better probes.
NCGC Assay Protocol Summary:
This is a fluorogenic enzyme assay with 4-methylumbelliferyl-beta-D-glucopyranoside as the substrate and N370S glucocerebrosidase from human spleen homogenate as the enzyme preparation. Upon the hydrolysis of this fluorogenic substrate, the resulting product, […] which can be detected by a standard fluorescence plate reader. Data were normalized to the controls for basal activity (without enzyme) and 100% activity (with enzyme). The AC50 values were determined from concentration-response data modeled with the standard Hill equation.
Assay buffer: 50 mM citric acid (titrated with potassium phosphate to pH 5.0), 100 mM potassium chloride, 10 mM sodium chloride, 1 mM magnesium chloride, 0.01% Tween-20.
1536-well assay protocol:
(1) Add 2 ul/well of spleen homogenate (27 ug final)
(2) Add 23 nL compounds in DMSO solution. The final titration was 0.5 nM to 58 uM.
(3) Add 2 ul of substrate (1 mM final)
(4) Incubate at 37C for 40 min.
(5) Add 2 ul stop solution (1M NaOH and 1M Glycine mixture, pH 10)
(6) Detect the assay plate in a ViewLux plate reader (PerkinElmer) with Ex=365 nm and Em=440nm.
Keywords: Glucocerebrosidase, beta-glucosidase, Gaucher Disease, pharmacological chaperone, chaperone therapy, high throughput screening, glucocerebrosidase inhibitor, MLSMR, MLSCN, NIH Roadmap, qHTS and NCGC
Regarding `C#CCOCCOCCOCCNc1nc(N2CCN(C(=O)CCCCCCCCCCNC(=O)Cn3cc(CCCCCN)nn3)CC2)nc(N2CCN(C(=O)CCCCCCCCCCNC(=O)[C@H](CO)n3cc(CCCSC)nn3)CC2)n1`, the activity change, negative = inhibition result is “inactive”. On the same count and under the same terms, to `Cn1nc(C(=O)OCC(=O)N(Cc2ccccc2)C(C)(C)C)c2ccccc2c1=O` belongs “inactive”; to `Oc1ccc(-c2c(-c3ccccc3)nn3c(C(F)(F)F)cc(C(F)(F)F)nc23)cc1`, “inactive”.

As to `CC(C)C[C@@H](CC(=O)N[C@@H](CCC(=O)O)CC(=O)O)NC(=O)[C@@H]1CCCC[C@H]1NC(=O)C[C@@H](NC(=O)C[C@H](CO)NC(=O)[C@@H]1CCCC[C@H]1N)C(C)C`, the activity change, negative = inhibition entry was “inactive”.

With `CC(=O)OCCC(C)C`, the activity change, negative = inhibition result is “inactive”. The same measure, in the same setting: to `CC(OC(=O)Cc1ccc(F)cc1)C(=O)N1CCc2ccccc21` (centres undefined) belongs “inactive”. With `S=C(NCCCc1cnc[nH]1)NCCCN(Cc1ccc(Cl)c(Cl)c1)c1ccc(Br)cn1`, the Potency is 1 µM (active). Turning to `C=C1CCN(C(CC(C)C)C(=O)NCc2cc(OC)c(OC)c(OC)c2)S(=O)(=O)c2ccccc21` (centres undefined), the activity change, negative = inhibition result is “inactive”. Same read-out and setting: as for `Cc1nc2cc(-c3ccc(F)cc3)nn2c(N2CCOCC2)c1C`, the entry is “inactive”. The same measure, in the same setting: as for `O=NO`, the entry is “inactive”; as for `CC(=O)c1ccc(N2CCN(C(=O)c3ccc(Cl)c(S(=O)(=O)NC4CC4)c3)CC2)c(F)c1`, “inactive”. On the same count and under the same terms, as for `CCCC[C@H]1C(=O)N(c2ccccc2)N(c2ccc(O)cc2)C1=O`, the figure is 11.4% [at 21.6 µM]; as for `CC(Nc1oc(-c2ccccc2)nc1-c1ccccc1)c1ccccc1` (centres undefined), “inactive”. For `CCC(C)C(N=C1NS(=O)(=O)c2ccccc21)C(=O)N1CCC(C)CC1` (centres undefined), the activity change, negative = inhibition entry was “inactive”. In the case of `COc1cc(OC)c2c(c1C(CCN1CCCCC1)c1ccc(N(C)C)cc1)OC(=O)CC2c1ccc(N(C)C)cc1` (centres undefined), the activity change, negative = inhibition entry was “inactive”.

For `Cc1ccccc1CN1C(=O)c2ccccc2Sc2ccc(C(=O)NCCCN3CCOCC3)cc21`, the Potency is 11.2 µM (active). Take `CCOc1ccc(N(CC(=O)NC2CCCCCC2)S(=O)(=O)c2c(C)[nH]c(=O)[nH]c2=O)cc1`: the Potency was 2.51 µM (active).

Take `N#Cc1cc2[nH]c(=O)c(=O)[nH]c2cc1[N+](=O)[O-]`: the Potency is 22.4 µM (active).

On to `C1CCC2OC2C1` (centres undefined), for which the activity change, negative = inhibition entry is “inactive”. Same read-out and setting: to `COc1ccc(N(CC(=O)NC2CCCCCCC2)S(=O)(=O)c2c(C)nn(C)c2C)cc1` belongs “inactive”. The same measure, in the same setting: to `Cc1cc(N(C)C)nc(Cl)n1` belongs “inactive”; to `COc1ccc2c(c1)O[C@@H](c1ccc3c(c1)OCO3)[C@H](OC(=O)NCCc1ccc(OC)c(OC)c1)C2=O`, “inactive”; to `CCN(C(=O)COC(=O)CCOc1cccc(C)c1)c1c(N)n(Cc2ccccc2)c(=O)[nH]c1=O`, “inactive”.

For the compound `FC(F)(F)c1ccccc1-c1cc(NCc2ccccc2)ncn1`, the activity change, negative = inhibition result was “inactive”. In the case of `Cc1cccc(N2CCN(C(=O)c3cccc(S(=O)(=O)N4CCc5ccccc5C4)c3)CC2C)c1` (centres undefined), the activity change, negative = inhibition result is “inactive”.

For `CN1CCN(c2ccc(NC(=O)c3cc(Cl)c4c(c3)OCCO4)cc2)CC1`, the activity change, negative = inhibition entry is “inactive”. The same measure, in the same setting: to `CNC(=O)C1CC(=O)N(c2ccc(OCC(=O)Nc3ccccc3C)cc2)C1` (centres undefined) belongs “inactive”; to `CC/C=C/C/C=C/C/C=C/CCCCCCCC(=O)OCC`, “inactive”. For `CCN(CC)/[N+]([O-])=N/Oc1cc(O/[N+]([O-])=N/N2CCCC2CO)c([N+](=O)[O-])cc1[N+](=O)[O-]` (centres undefined), the activity change, negative = inhibition entry is “inactive”. As to `COc1cc(C2C(C#N)=C(C)NC3=C2C(=O)CC(C)(C)C3)ccc1O` (centres undefined), the Potency is 10 µM (active). Take `O=C1C2C(c3ccccc3)CC=CC2C(c2ccoc2)N1Cc1ccccc1` (centres undefined): the activity change, negative = inhibition result is “inactive”. Still for that read-out and setting: as for `Cc1cc(C)c(C#N)c(SCC(=O)N(CC(C)C)C2CCS(=O)(=O)C2)n1` (centres undefined), the entry is “inactive”; as for `Nc1nc2c(ncn2[C@@H]2O[C@H](COP(=O)(O)OP(=O)(O)OP(=O)(O)O)[C@@H](O)C2O)c(=O)[nH]1` (some centres undefined), “inactive”; as for `COc1ccc(C2/C=C\CN(Cc3ccco3)C(C)C(=O)N2Cc2ccc(F)cc2)cc1` (centres undefined), “inactive”. Same read-out and setting: to `CCCN1CCC(=O)N(C(CSc2ccc(C)cc2)Cc2ccccc2)CC1` (centres undefined) belongs “inactive”. The same measure, in the same setting: as for `Cc1ccc(C)c(NC(=O)CN(C)C(=O)c2ccc3ncsc3c2)c1`, the entry is “inactive”. For the compound `O=C(NCc1ccco1)O[C@@H]1C(=O)c2cc(Br)ccc2O[C@H]1c1ccc2c(c1)OCO2`, the activity change, negative = inhibition entry was “inactive”. Still for that read-out and setting: as for `O=C(CSc1nnc(CN2CCCC2)n1-c1ccc(F)cc1)c1ccc2c(c1)OCO2`, the entry is “inactive”. The same measure, in the same setting: as for `Oc1ccc(O)c2c(O)cccc12`, the entry is “inactive”; as for `O=c1cc(-c2ccc(O)cc2)oc2c([C@@H]3O[C@H](CO)[C@@H](O)[C@H](O)[C@H]3O)c(O)cc(O)c12`, “inactive”; as for `Cc1cc(C)cc(NC(=O)C(c2ccccc2)N2CCN(CC(=O)N3CCCC3)CC2)c1` (centres undefined), “inactive”. On the same count and under the same terms, as for `Cc1csc(SCC(=O)N(c2ccccc2)C(C)C)n1`, the entry is “inactive”; as for `CC1CC[C@@]23CCC4(C)[C@@]5(C)CCC6C(C)(C)C(O)CC[C@@]6(C)C5C=C[C@@]4(OC2=O)C3C1C` (some centres undefined), “inactive”; as for `Cc1occc1-c1nnc(SCC(=O)NC2(C#N)CCCC2)n1C`, “inactive”.
